This is part of a sample that, as a whole, favours compounds with a hit. Of some 83,000 tested, about 20% had one in any assay.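 Method: cells in 96-well plates; compound added at one concentration; 48 h incubation; percent growth measured; values under 10 scored active.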 Active and inactive are the calls of the source.
Each compound was assayed on SN12C renal (assay: NCI-60 one-dose screen, 48 h (100 = growth as untreated, 0 = no growth, -100 = all killed)). Conditions: 10 µM.

| Compound | growth |
| --- | --- |
| COc1ccc(-c2csc(NC(=O)c3ccc(Cc4n[nH]c(=O)c5cccnc45)cc3)n2)cc1 | 89.1% (inactive) |
| COc1ccccc1/C=N\N/C(N)=N\N=C\c1ccccc1OC | 18.4% (inactive) |
| O=c1cn[nH]c2ccc(Br)cc12 | 105% (inactive) |
| OCCn1cccn1 | 104% (inactive) |
| NS(=O)(=O)c1ccc(N2N=C(c3ccccc3)CCC2=O)cc1 | 101% (inactive) |
| COc1ccccc1N1CCCSC1=Nc1ccccc1 | 91.6% (inactive) |
| CC(C)N(CCOc1cccc(-c2nc3sccn3c2-c2ccnc(S(C)(=O)=O)n2)c1)C(C)C | 83.9% (inactive) |
| O=C(CCC(C(=O)c1ccccc1)c1ccccc1)c1ccccc1 (centres undefined) | 79.7% (inactive) |
| CCOC(=O)CSc1nc(-c2cc(OC)ccc2OC)cc(-c2ccc(OC)cc2)c1C#N | 79.5% (inactive) |
| COc1cccc(C2C(C#N)=C(N)Oc3cc(N)ccc32)c1 (centres undefined) | 36.3% (inactive) |
| CN(C)CCOc1cccc(-c2nc3sccn3c2-c2ccnc(S(C)(=O)=O)n2)c1 | 90.5% (inactive) |
| CCN(CC)CCCC(C)Nc1c2ccc(Cl)cc2nc2ccc(OC)cc12 (centres undefined) | 33.2% (inactive) |
| CC(C1=C(CN(C(=O)Cc2cn(-c3ccccc3)nc2-c2ccc(Cl)cc2)C(C)C)Cc2ccccc21)c1ccccn1 (centres undefined) | 77% (inactive) |
| CNS(=O)(=O)Oc1ccc(-c2ccc3occc3c2)cc1 | 97.7% (inactive) |
| O=C1c2ccccc2C(=O)N1CCCCNc1ccccc1 | 50.4% (inactive) |
| Cc1ccc(S(=O)(=O)N(C)CCCCCC(=O)O)cc1 | 106% (inactive) |
| CCN(CC)CCNc1ccc(C)c2sc3cc(Cl)ccc3c(=O)c12 | 35.6% (inactive) |
| O=C(/C=C/c1cccc(B(O)O)c1)c1cccc(B(O)O)c1 | -3.76% (active) |
| Cc1ccc(NC(=S)NNC(=S)Nc2ccc(C)cc2)cc1 | 68.1% (inactive) |
| C[C@@H](C[C@H](CCO)c1ccccc1)c1ccc2ccccc2c1 | -80.8% (active) |

| Compound | growth |
| --- | --- |
| CCN(CC)CCN1c2nc3ccccc3cc2Sc2cc3ccccc3nc21 | 27% (inactive) |
| CN(C)c1ccc(/C=N/NC(=O)c2ccccc2Nc2cccc(C(F)(F)F)c2)cc1 | 87.6% (inactive) |
| CS(=O)(=O)c1nccc(-c2c(-c3cccc(OCCN4CCOCC4)c3)nc3sccn23)n1 | 96.8% (inactive) |
| O=C(CCCSc1nc(-c2ccccc2)cc(-c2ccc(Cl)cc2)n1)NO | 6.93% (active) |
| CC(=O)COc1ccc(Cl)cc1Cl | 95.3% (inactive) |
| CN1CCc2c(sc3nc4n(-c5ccc(Cl)cc5)c(=O)[nH]n4c(=O)c23)C1 | 107% (inactive) |
| Cc1ccc(C2NC(=S)N3C(c4ccc(C)cc4)NC(=S)N23)cc1 (centres undefined) | 52.5% (inactive) |
| COCCn1cc(-c2nc(-c3cccnc3)cs2)c2cc(F)ccc21 | 95.7% (inactive) |
| Nc1nc(N)c(N)c(Nc2ccc(CCO)cc2)n1 | 100% (inactive) |
| CN(C)CCCSc1ccccc1NC1=C(Cl)C(=O)C(Nc2ccccc2SCCCN(C)C)=C(Cl)C1=O | -61.2% (active) |
| CCOC(=O)c1cc(C(=O)c2cc(OC)c(OC)c(OC)c2)n2c1ccc1c3cccnc3ccc12 | 78.7% (inactive) |
| NC1=NC(c2ccccc2)C2=C(N1)/C(=C/c1ccccc1)CCC2 (centres undefined) | 91.6% (inactive) |
| CCn1cc(C(=O)O)c(=O)c2cc(F)c(N3CCNCC3)cc21 | 106% (inactive) |
| COC1=CC(=O)OC(c2ccc(OC)cc2)C1 (centres undefined) | 99.3% (inactive) |
| Cc1ccc(C(=O)/C=C/c2ccccc2)s1 | 103% (inactive) |
| CCCCC/C=C/C/C=C/CCCCCCCC1=NC(C)(C)CN1C(C)C | 47.9% (inactive) |
| CCOC(=O)c1cc(C(=O)c2ccc(F)cc2F)n2ccccc12 | 95.9% (inactive) |
| CC1=CC2C(C(O)CC3(C)C2CC(C)C32OCOC23COCO3)C2(C)C/C(=C/O)C(=O)C=C12 (centres undefined) | 26.2% (inactive) |
| Cc1ccc(C)c(COc2cc(NC(=O)c3ccc4c(c3)OCO4)ccc2N(C)S(C)(=O)=O)c1 | 27.2% (inactive) |
| O=C(/C=C/C=C/c1c(C2CC2)nc2ccccc2c1-c1ccc(F)cc1)c1cccs1 | 38.1% (inactive) |

These compounds were tested on UO-31 renal in the same assay as above. Conditions: 10 µM.

| Compound | growth |
| --- | --- |
| COc1ccc(-c2csc(NC(=O)c3ccc(Cc4n[nH]c(=O)c5cccnc45)cc3)n2)cc1 | 51.9% (inactive) |
| COc1ccccc1/C=N\N/C(N)=N\N=C\c1ccccc1OC | 14.1% (inactive) |
| O=c1cn[nH]c2ccc(Br)cc12 | 78.9% (inactive) |
| NS(=O)(=O)c1ccc(N2N=C(c3ccccc3)CCC2=O)cc1 | 104% (inactive) |
| COc1ccccc1N1CCCSC1=Nc1ccccc1 | 81.2% (inactive) |
| CC(C)N(CCOc1cccc(-c2nc3sccn3c2-c2ccnc(S(C)(=O)=O)n2)c1)C(C)C | 89.8% (inactive) |
| CCOC(=O)CSc1nc(-c2cc(OC)ccc2OC)cc(-c2ccc(OC)cc2)c1C#N | 63% (inactive) |
| COc1cccc(C2C(C#N)=C(N)Oc3cc(N)ccc32)c1 (centres undefined) | 49.7% (inactive) |
| CN(C)CCOc1cccc(-c2nc3sccn3c2-c2ccnc(S(C)(=O)=O)n2)c1 | 72.1% (inactive) |
| CC(C1=C(CN(C(=O)Cc2cn(-c3ccccc3)nc2-c2ccc(Cl)cc2)C(C)C)Cc2ccccc21)c1ccccn1 (centres undefined) | 27.4% (inactive) |
| Cc1ccc(S(=O)(=O)N(C)CCCCCC(=O)O)cc1 | 88.3% (inactive) |
| CCN(CC)CCNc1ccc(C)c2sc3cc(Cl)ccc3c(=O)c12 | 26.9% (inactive) |
| O=C(/C=C/c1cccc(B(O)O)c1)c1cccc(B(O)O)c1 | -82.5% (active) |
| C[C@@H](C[C@H](CCO)c1ccccc1)c1ccc2ccccc2c1 | -86% (active) |
| CCN(CC)CCN1c2nc3ccccc3cc2Sc2cc3ccccc3nc21 | -64.1% (active) |
| CN(C)c1ccc(/C=N/NC(=O)c2ccccc2Nc2cccc(C(F)(F)F)c2)cc1 | 77.2% (inactive) |
| CS(=O)(=O)c1nccc(-c2c(-c3cccc(OCCN4CCOCC4)c3)nc3sccn23)n1 | 68.5% (inactive) |
| O=C(CCCSc1nc(-c2ccccc2)cc(-c2ccc(Cl)cc2)n1)NO | -26.4% (active) |
| CN1CCc2c(sc3nc4n(-c5ccc(Cl)cc5)c(=O)[nH]n4c(=O)c23)C1 | 89.7% (inactive) |
| Cc1ccc(C2NC(=S)N3C(c4ccc(C)cc4)NC(=S)N23)cc1 (centres undefined) | 12.7% (inactive) |
| COCCn1cc(-c2nc(-c3cccnc3)cs2)c2cc(F)ccc21 | 107% (inactive) |
| CN(C)CCCSc1ccccc1NC1=C(Cl)C(=O)C(Nc2ccccc2SCCCN(C)C)=C(Cl)C1=O | 35% (inactive) |
| CCOC(=O)c1cc(C(=O)c2cc(OC)c(OC)c(OC)c2)n2c1ccc1c3cccnc3ccc12 | 69% (inactive) |
| NC1=NC(c2ccccc2)C2=C(N1)/C(=C/c1ccccc1)CCC2 (centres undefined) | 70.5% (inactive) |
| Cc1ccc(C(=O)/C=C/c2ccccc2)s1 | 77.7% (inactive) |
| CCCCC/C=C/C/C=C/CCCCCCCC1=NC(C)(C)CN1C(C)C | 26.2% (inactive) |
| CCOC(=O)c1cc(C(=O)c2ccc(F)cc2F)n2ccccc12 | 72.3% (inactive) |
| CC1=CC2C(C(O)CC3(C)C2CC(C)C32OCOC23COCO3)C2(C)C/C(=C/O)C(=O)C=C12 (centres undefined) | 10.5% (inactive) |
| O=C(/C=C/C=C/c1c(C2CC2)nc2ccccc2c1-c1ccc(F)cc1)c1cccs1 | -43.8% (active) |
